Data: PubChem BioAssay (NCATS)
Results filed as inconclusive are left out. Active and inactive are the calls of the source. Unless noted, the call rests on the fitted dose curve; in most records, active means well fitted curve in either direction with a large enough effect (not every such curve was filed as active); inconclusive means small, poorly fitted or top-dose-only effect, or another doubt; inactive means flat fitted curve, though single readings scatter.

How the values were obtained:
[1] = AP1 Signaling Pathway (AID 357);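 further: ME-180 reporter cells stimulated with EGF at its EC50 level; on the % scale 0 is the no-effect control and ±100 the full control effect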
Method in brief: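 Read-out was the 460nm/530nm emission ratio (excitation 405nm) after CCF4 loading for 2.5 hours at room temperature. Cells carried an AP-1-driven beta-lactamase reporter, were stimulated with EC50 EGF plus compound for 5 hours, and AC50 values came from titrations.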

[2] = NFAT Signaling Pathway (AID 444); settings: Jurkat NFAT-bla M1, carbachol, beta-lactamase ratio, 5 h; at 17.2 µM (top of the series);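 further: carbachol stimulus at about its EC50 of 1 µM final; on the % scale 0 is the no-effect control and ±100 the full control effect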
Method in brief: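 Jurkat cells with NFAT-driven β-lactamase reporter and co-expressed M1 receptor, stimulated with carbachol (final 1 uM, ~EC50), compound titration, 5 h at 37 °C. CCF4 loaded 1 h at RT; 460/530 nm ratio gave %activity and AC50.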

[3] = Stat Signaling Pathway (AID 446);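 further: ME-180 cervical cancer cells given 40 pM IL-6 alongside compound; SIE-controlled beta-lactamase reporter measured as 460/530 nm FRET emission ratio; on the % scale 0 is the no-effect control and ±100 the full control effect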
Method in brief: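 Reporter line: ME-180 cervical carcinoma, SIE-beta-lactamase. Treatment: compound with 40 pM IL-6, 5 hrs, 37 C, in low-serum OPTI-MEM with 10 mM HEPES pH 7.3. Detection: 460/530 nm fluorescence.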

[4] = target: Glucocorticoid receptor (Homo sapiens) (UniProt P04150); assay: GR-EFC Redistribution (AID 451; calls by dose curve; further: potency means the concentration at half of the fitted maximal effect); settings: CHO-K1 GR-EFC translocation, beta-gal luminescence, 2 h
Glucocorticoid receptor (Homo sapiens), sequence (P04150 whole entry, looked up, the tested form may be a part): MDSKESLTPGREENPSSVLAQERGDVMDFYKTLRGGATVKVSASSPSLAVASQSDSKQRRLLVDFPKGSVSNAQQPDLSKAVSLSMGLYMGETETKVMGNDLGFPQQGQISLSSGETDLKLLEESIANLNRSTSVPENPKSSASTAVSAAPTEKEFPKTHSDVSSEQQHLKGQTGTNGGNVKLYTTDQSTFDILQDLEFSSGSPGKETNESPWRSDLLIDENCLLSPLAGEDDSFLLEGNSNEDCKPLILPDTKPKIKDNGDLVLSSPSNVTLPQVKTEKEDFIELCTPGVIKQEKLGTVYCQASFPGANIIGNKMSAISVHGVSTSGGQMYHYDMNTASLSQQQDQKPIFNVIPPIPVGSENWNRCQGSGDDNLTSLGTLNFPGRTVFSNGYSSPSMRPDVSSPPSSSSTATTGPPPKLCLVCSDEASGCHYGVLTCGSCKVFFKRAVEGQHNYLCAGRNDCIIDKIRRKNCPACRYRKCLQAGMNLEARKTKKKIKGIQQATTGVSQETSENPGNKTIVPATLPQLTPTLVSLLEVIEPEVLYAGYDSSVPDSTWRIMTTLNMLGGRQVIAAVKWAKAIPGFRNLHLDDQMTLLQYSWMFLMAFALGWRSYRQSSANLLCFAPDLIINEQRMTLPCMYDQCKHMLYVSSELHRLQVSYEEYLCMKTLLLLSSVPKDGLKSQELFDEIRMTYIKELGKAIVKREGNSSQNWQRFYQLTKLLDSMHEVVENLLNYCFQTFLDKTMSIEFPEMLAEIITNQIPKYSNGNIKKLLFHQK
Method in brief: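 CHO-K1 cells expressing nuclear EA and GR-ED fragments of b-gal; compounds titrated up to 46 uM final, 2 h at 37 C. GR nuclear translocation read as complemented b-gal luminescence after 1 h RT detection.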

[5] = target: Mitogen-activated protein kinase 10 (Mus musculus) (UniProt Q61831); assay: JNK3 AlphaScreen Assay (AID 530);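 further: kinase came from lysate of stimulated human HepG2 cells; signal reports phosphorylation of biotinylated GST-cJun 1-79 at Ser73 with 10 µM ATP; on the % scale 0 is the no-effect control and ±100 the full control effect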
Method in brief: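 qHTS format: compounds tested as titrations against IL-1beta/TNF-alpha-activated HepG2 lysate JNK3 with biotin-GST-cJun substrate and 10 uM ATP at room temperature. Loss of anti-phospho-cJun AlphaScreen signal indicates inhibition.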

[6] = target: 3',5'-cyclic-AMP phosphodiesterase 4B (Homo sapiens) (UniProt Q07343); assay: qHTS Assay for Inhibitors of PDE-IV (AID 607; active means well fitted activation curve with a large enough effect in the main read-out, with a control signal flat, not every such curve was filed as active; further: % of control where 0% means no effect)
3',5'-cyclic-AMP phosphodiesterase 4B (Homo sapiens), sequence (Q07343 whole entry, looked up): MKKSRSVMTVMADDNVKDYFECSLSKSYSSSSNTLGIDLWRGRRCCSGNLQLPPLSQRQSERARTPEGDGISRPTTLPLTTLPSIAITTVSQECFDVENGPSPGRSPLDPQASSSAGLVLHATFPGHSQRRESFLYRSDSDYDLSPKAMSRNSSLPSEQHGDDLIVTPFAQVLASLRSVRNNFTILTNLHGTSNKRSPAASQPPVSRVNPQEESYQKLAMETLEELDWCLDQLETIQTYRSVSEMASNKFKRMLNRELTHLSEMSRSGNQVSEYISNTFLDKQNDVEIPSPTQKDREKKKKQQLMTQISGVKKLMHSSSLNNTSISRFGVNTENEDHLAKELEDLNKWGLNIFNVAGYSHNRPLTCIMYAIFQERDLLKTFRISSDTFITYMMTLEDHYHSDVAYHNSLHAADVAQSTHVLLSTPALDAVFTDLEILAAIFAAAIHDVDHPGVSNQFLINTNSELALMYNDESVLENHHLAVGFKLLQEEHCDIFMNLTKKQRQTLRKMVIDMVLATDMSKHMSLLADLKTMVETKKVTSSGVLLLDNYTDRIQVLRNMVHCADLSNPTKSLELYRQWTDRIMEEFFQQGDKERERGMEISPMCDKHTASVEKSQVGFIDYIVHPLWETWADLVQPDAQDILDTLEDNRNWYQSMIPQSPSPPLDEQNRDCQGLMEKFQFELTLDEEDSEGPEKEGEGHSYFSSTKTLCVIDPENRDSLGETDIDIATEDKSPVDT
Method in brief: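 Cell-based read-out of cAMP via a modified cyclic nucleotide-gated channel and membrane potential dye (535/590 nm) in HEK293 cells expressing PDE4 endogenously. Compounds tested up to 22.9 uM final; 100 uM RO 20-1724 reference.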

[7] = qHTS Assay for Lipid Storage Modulators (AID 1519; calls by dose curve); settings: Drosophila S3 cells, BODIPY lipid droplet/cell ratio, laser cytometry, cells loaded with oleic acid; for activity change, negative = inhibition: at 25.7 µM (top of the series)
Method in brief: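 Cells seeded at 5,000 per well were treated with compounds over a concentration series and loaded with oleic acid (400 uM, as added). Lipid droplet fluorescence (488 nm excitation, 500-530 nm channel) was read by laser-scanning cytometry and normalized to 20 uM Triacsin C.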

[8] = target: Glucocorticoid receptor (Homo sapiens) (UniProt P04150); assay: GR-GFP Redistribution (AID 450;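 active means compounds whose dose series gives a full or clear partial fitted curve of increased nuclear translocation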; further: potency means the concentration at half of the fitted maximal effect); settings: U2OS GR-GFP nuclear translocation, laser cytometry, 2 h
[9] = target: Ubiquitin carboxyl-terminal hydrolase 1 (Homo sapiens) (UniProt O94782); assay: Inhibitors of USP1/UAF1: Pilot qHTS (AID 504865; active means well fitted inhibition curve with a large enough effect; further: nearly all actives have a fitted effect of over 35% in size; further: potency means the concentration at half of the fitted maximal effect)
Ubiquitin carboxyl-terminal hydrolase 1 (Homo sapiens), sequence (O94782 whole entry, looked up): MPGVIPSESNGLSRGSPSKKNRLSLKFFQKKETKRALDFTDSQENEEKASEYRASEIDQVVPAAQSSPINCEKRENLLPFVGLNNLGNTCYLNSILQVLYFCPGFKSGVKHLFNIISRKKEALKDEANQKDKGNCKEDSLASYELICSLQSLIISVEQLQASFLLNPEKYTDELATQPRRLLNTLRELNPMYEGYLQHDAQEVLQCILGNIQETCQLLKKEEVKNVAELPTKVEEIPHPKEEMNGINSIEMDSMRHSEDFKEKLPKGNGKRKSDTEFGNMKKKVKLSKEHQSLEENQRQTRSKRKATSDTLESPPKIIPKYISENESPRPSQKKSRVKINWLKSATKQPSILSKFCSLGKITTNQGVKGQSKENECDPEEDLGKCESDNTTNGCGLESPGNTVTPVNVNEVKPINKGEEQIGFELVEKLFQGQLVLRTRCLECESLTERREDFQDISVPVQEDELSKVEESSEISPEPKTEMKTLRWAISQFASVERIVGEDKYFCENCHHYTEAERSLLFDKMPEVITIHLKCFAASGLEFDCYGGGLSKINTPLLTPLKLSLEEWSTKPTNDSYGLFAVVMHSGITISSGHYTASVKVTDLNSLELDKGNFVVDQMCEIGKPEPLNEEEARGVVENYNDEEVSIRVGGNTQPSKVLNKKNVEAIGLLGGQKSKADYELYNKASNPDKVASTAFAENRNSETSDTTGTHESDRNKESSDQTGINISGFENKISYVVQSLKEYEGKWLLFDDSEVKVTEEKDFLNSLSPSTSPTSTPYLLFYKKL
Method in brief: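 1nM USP1/UAF1 + cpd, 15 min RT; start w/ Ub-Rho 150nM final; kinetic FL 480/540 nm, 6 reads q60 s. Buffer 50mM HEPES pH 7.8, 0.5mM EDTA, 1mM TCEP, 0.01% Tween-20, 0.1 mg/ml BSA.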

[10] = target: Cytochrome P450 1A2 (Homo sapiens) (UniProt P05177); assay: p450-cyp1a2 (AID 410; calls by dose curve;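 further: -100% = full effect of reference inhibitor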)
Cytochrome P450 1A2 (Homo sapiens), sequence (P05177 whole entry, looked up): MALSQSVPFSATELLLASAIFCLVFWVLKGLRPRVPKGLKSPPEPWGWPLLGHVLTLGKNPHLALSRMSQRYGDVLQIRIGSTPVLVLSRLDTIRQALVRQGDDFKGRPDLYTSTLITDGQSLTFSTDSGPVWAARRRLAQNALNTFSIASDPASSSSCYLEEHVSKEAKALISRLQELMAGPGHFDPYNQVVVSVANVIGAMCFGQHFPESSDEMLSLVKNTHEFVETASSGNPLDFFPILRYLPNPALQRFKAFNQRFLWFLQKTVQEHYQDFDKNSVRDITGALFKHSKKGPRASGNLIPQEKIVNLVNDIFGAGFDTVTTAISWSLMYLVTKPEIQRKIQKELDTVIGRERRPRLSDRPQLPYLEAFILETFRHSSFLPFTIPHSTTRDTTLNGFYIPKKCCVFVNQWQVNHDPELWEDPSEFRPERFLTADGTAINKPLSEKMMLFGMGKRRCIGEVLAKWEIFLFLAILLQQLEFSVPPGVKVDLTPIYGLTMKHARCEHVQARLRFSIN
Method in brief: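 Inhibition was calculated relative to 57 uM furafylline (full inhibition). The reaction used human CYP1A2 at 20nM with Luciferin-ME at its Km, 100uM, driven by an NADPH-regenerating system for 60 min at room temperature.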

[11] = measured here: cell count channel max response
[12] = measured here: lipid channel max response

CN1CCC2=C[C@H](O)[C@@H]3OC(=O)c4cc5c(cc4[C@H]3[C@H]21)OCO5
inactive: outcome [1] | activity change, negative = inhibition [2] -12.8% | outcome [3] | Potency [4] > 20.6 µM | outcome [5] | Potency [6] | activity change, negative = inhibition [7] 0.357%
-1.93%: max response [7, 12]
-2.84%: max response [7, 11]

CC[C@H](CO)NC(=O)[C@H]1C=C2c3cccc4[nH]cc(c34)C[C@@H]2N(C)C1
3.2%: max response [7, 11]
inactive: outcome [1] | activity change, negative = inhibition [2] -13.5% | outcome [3] | Potency [8] > 20.6 µM | Potency [4] > 20.6 µM | outcome [5] | Potency [6] | activity change, negative = inhibition [7] 0.62%
2.54%: max response [7, 12]
active: Potency [9] 17.8 µM

CC[C@H](C)C(=O)O[C@@H]1[C@H](O)[C@@H]2[C@H](CN3C[C@@H](C)CC[C@@H]3[C@@]2(C)O)[C@@H]2C[C@@]34O[C@@]5(O)[C@@H](OC(=O)[C@](C)(O)CC)CC[C@@]3(C)[C@H]5[C@H](OC(C)=O)[C@@H](OC(C)=O)[C@H]4[C@]12O
-2.6%: max response [7, 11]
inactive: outcome [1] | Potency [10] | activity change, negative = inhibition [2] -8.39% | outcome [3] | Potency [4] > 20.6 µM | outcome [5] | Potency [6] | activity change, negative = inhibition [7] -1.19%
-3.1%: max response [7, 12]

CN1[C@H]2CC(=O)C[C@@H]1[C@@H](O)C2
inactive: outcome [1] | Potency [10] | activity change, negative = inhibition [2] -9.47% | Potency [8] > 20.6 µM | Potency [4] > 20.6 µM | Potency [6] | activity change, negative = inhibition [7] -5.66%
-20.9%: max response [7, 11]
-23.7%: max response [7, 12]

C=C(C)[C@H]1[C@H]2OC(=O)[C@@H]1[C@]1(O)C[C@H]3O[C@]34C(=O)O[C@H]2[C@@]14C
-3.6%: max response [7, 11]
-3.43%: max response [7, 12]
inactive: outcome [1] | activity change, negative = inhibition [2] -0.55% | outcome [3] | Potency [8] > 20.6 µM | Potency [4] > 20.6 µM | Potency [6] | activity change, negative = inhibition [7] -0.482% | Potency [9]

C(#CCN1CCCC1)CN1CCCC1
10.9%: max response [7, 11]
inactive: outcome [1] | Potency [10] | outcome [3] | Potency [4] > 20.6 µM | outcome [5] | Potency [6] | activity change, negative = inhibition [7] 0.99% | Potency [9]
10.3%: max response [7, 12]

O=[N+]([O-])O[C@H]1CO[C@H]2[C@H]1OC[C@@H]2O[N+](=O)[O-]
inactive: outcome [1] | activity change, negative = inhibition [2] -5.68% | outcome [3] | Potency [4] > 20.6 µM | Potency [6] | activity change, negative = inhibition [7] -2.81%
-3.6%: max response [7, 12]
-2.42%: max response [7, 11]

C[C@@H]1NCCc2cc(O)c(O)cc21
-9.01%: max response [7, 11]
inactive: outcome [1] | activity change, negative = inhibition [2] -2.85% | outcome [3] | Potency [4] > 20.6 µM | outcome [5] | Potency [6] | activity change, negative = inhibition [7] -2.45% | Potency [9]
-11.5%: max response [7, 12]
